The panel holds about 83,000 compounds, 20% with a hit somewhere; the sample as a whole holds those more often.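 Assay: single dose, 48 h. Readout: percent growth (0 = no net growth; negative = cell death). Active: <10.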 Activity calls are given as the source filed them.
What was measured:
Experiment in all cases: NCI-60 one-dose screen, 48 h (100 = growth as untreated, 0 = no growth, -100 = all killed)
SK-MEL-2 melanoma = conditions: 10 µM unless noted
EKVX NSCLC = conditions: 10 µM unless noted
SN12C renal = conditions: 10 µM unless noted
UO-31 renal = conditions: 10 µM unless noted
TK-10 renal = conditions: 10 µM unless noted
ACHN renal = conditions: 10 µM unless noted
CAKI-1 renal = conditions: 10 µM
A498 renal = conditions: 10 µM unless noted
CCRF-CEM leukemia = conditions: 10 µM unless noted
MOLT-4 leukemia = conditions: 10 µM unless noted
SR leukemia = conditions: 10 µM unless noted
RPMI-8226 leukemia = conditions: 10 µM unless noted
OVCAR-8 ovarian = conditions: 10 µM unless noted
OVCAR-5 ovarian = conditions: 10 µM unless noted
OVCAR-4 ovarian = conditions: 10 µM unless noted
SK-OV-3 ovarian = conditions: 10 µM unless noted
IGROV1 ovarian = conditions: 10 µM unless noted
OVCAR-3 ovarian = conditions: 10 µM unless noted
HS 578T breast = conditions: 10 µM unless noted
NCI/ADR-RES ovarian = conditions: 10 µM unless noted

Measured: growth

CCCC(=O)NC(c1cccnc1)c1cc(Cl)c2cccnc2c1O (stereo not given)
inactive: SK-MEL-2 melanoma 42.7% | EKVX NSCLC 24% | SN12C renal 44.4% | UO-31 renal 22.3% | TK-10 renal 47.6% | ACHN renal 20.5% | CAKI-1 renal 34.6% | A498 renal 89.9% | CCRF-CEM leukemia 25% | MOLT-4 leukemia 30.3% | SR leukemia 39.6% | RPMI-8226 leukemia 30.7% | OVCAR-8 ovarian 21.9% | OVCAR-5 ovarian 55.6% | OVCAR-4 ovarian 22.7% | SK-OV-3 ovarian 44.4% | IGROV1 ovarian 28.5% | OVCAR-3 ovarian 19.7% | HS 578T breast 17.3% | NCI/ADR-RES ovarian 10.2%

NNC(=O)c1sc2nc(-c3cnccn3)cc(-c3cccs3)c2c1N
inactive: SK-MEL-2 melanoma 102% | EKVX NSCLC 86.8% | SN12C renal 95.5% | UO-31 renal 75.9% | TK-10 renal 118% | ACHN renal 95.4% | CAKI-1 renal 87.6% | A498 renal 79.5% | CCRF-CEM leukemia 62.7% | MOLT-4 leukemia 77% | SR leukemia 86.5% | RPMI-8226 leukemia 107% | OVCAR-8 ovarian 93.8% | OVCAR-5 ovarian 99.1% | OVCAR-4 ovarian 74.4% | SK-OV-3 ovarian 92.1% | IGROV1 ovarian 89.5% | OVCAR-3 ovarian 84.5% | HS 578T breast 119% | NCI/ADR-RES ovarian 105%

Cc1nn(-c2ccccc2)cc1/C=N/Nc1nc(Nc2ccccc2)nc(Nc2ccc(S(N)(=O)=O)cc2)n1
inactive: SK-MEL-2 melanoma 54.8% | EKVX NSCLC 18.8% | TK-10 renal 44.5% | SR leukemia 33.6% | OVCAR-8 ovarian 18.2% | OVCAR-4 ovarian 14.9% | SK-OV-3 ovarian 50.5% | IGROV1 ovarian 13.1% | HS 578T breast 13.8% | NCI/ADR-RES ovarian 76.4%
active: SN12C renal 0.245% | UO-31 renal -4.7% | ACHN renal 0.841% | CAKI-1 renal -27.8% | A498 renal -30.3% | CCRF-CEM leukemia 8.85% | MOLT-4 leukemia 6.35% | RPMI-8226 leukemia -23.1% | OVCAR-5 ovarian -13.2% | OVCAR-3 ovarian -31.1%

CCNC(=NCCCN(C)C)N/C(N)=N/c1nc2ccccc2s1
inactive: SK-MEL-2 melanoma 92.9% | EKVX NSCLC 90.9% | SN12C renal 82% | UO-31 renal 64.3% | TK-10 renal 100% | ACHN renal 95.3% | CAKI-1 renal 65.1% | A498 renal 111% | CCRF-CEM leukemia 82.3% | MOLT-4 leukemia 94.8% | SR leukemia 55.1% | RPMI-8226 leukemia 96.9% | OVCAR-8 ovarian 90.9% | OVCAR-5 ovarian 95.6% | OVCAR-4 ovarian 107% | SK-OV-3 ovarian 89.9% | IGROV1 ovarian 91.1% | OVCAR-3 ovarian 104% | HS 578T breast 92% | NCI/ADR-RES ovarian 96.8%

COc1ccc(N)cc1C(=O)Nc1cccc(-c2cc(=O)c3c(OC)c(OC)c(OC)cc3o2)c1
inactive: SK-MEL-2 melanoma 89.1% | EKVX NSCLC 84.8% | SN12C renal 49.7% | UO-31 renal 29.4% | TK-10 renal 81.5% | ACHN renal 52.3% | CAKI-1 renal 43.1% | A498 renal 63.1% | CCRF-CEM leukemia 34% | MOLT-4 leukemia 48.2% | SR leukemia 40.9% | RPMI-8226 leukemia 35.4% | OVCAR-8 ovarian 56.4% | OVCAR-5 ovarian 94.8% | OVCAR-4 ovarian 81.5% | SK-OV-3 ovarian 119% | IGROV1 ovarian 51.3% | OVCAR-3 ovarian 65.5% | HS 578T breast 58.3% | NCI/ADR-RES ovarian 60.7%

N=c1c2cc(-c3ccccc3)oc2ncn1/N=C/c1ccccc1
inactive: SK-MEL-2 melanoma 97.2% | EKVX NSCLC 86.5% | SN12C renal 86.1% | UO-31 renal 85.6% | TK-10 renal 80.3% | ACHN renal 75.1% | CAKI-1 renal 67.5% | A498 renal 77.8% | CCRF-CEM leukemia 64% | MOLT-4 leukemia 65.3% | SR leukemia 16.4% | RPMI-8226 leukemia 99.1% | OVCAR-8 ovarian 96.9% | OVCAR-5 ovarian 83.5% | OVCAR-4 ovarian 93.2% | SK-OV-3 ovarian 96.5% | IGROV1 ovarian 63% | OVCAR-3 ovarian 59.2% | HS 578T breast 91.3% | NCI/ADR-RES ovarian 60.3%

O=C(CCCCCCN1CC(=O)N2[C@@H](c3cc(F)cc(F)c3)c3[nH]c4ccccc4c3C[C@H]2C1=O)NO
inactive: SK-MEL-2 melanoma 62.1% | EKVX NSCLC 78.9% | SN12C renal 71.9% | UO-31 renal 61.6% | TK-10 renal 69.6% | ACHN renal 88.8% | CAKI-1 renal 64.7% | A498 renal 77.6% | CCRF-CEM leukemia 16.5% | MOLT-4 leukemia 14.2% | SR leukemia 26% | RPMI-8226 leukemia 24.2% | OVCAR-8 ovarian 45% | OVCAR-5 ovarian 66.4% | OVCAR-4 ovarian 69.4% | SK-OV-3 ovarian 60.9% | IGROV1 ovarian 49.1% | OVCAR-3 ovarian 55.8% | HS 578T breast 61.6% | NCI/ADR-RES ovarian 91.5%

COc1ccc(/C=N/Nc2nc(N/N=C/c3ccc(OC)cc3O)nc(N3CCOCC3)n2)c(O)c1
inactive: SK-MEL-2 melanoma 82.6% | EKVX NSCLC 46.6% | SN12C renal 75.1% | UO-31 renal 11.2% | TK-10 renal 78.1% | ACHN renal 27.9% | CAKI-1 renal 37.9% | A498 renal 66.8% | CCRF-CEM leukemia 27.1% | MOLT-4 leukemia 35.3% | SR leukemia 27.4% | RPMI-8226 leukemia 41.7% | OVCAR-8 ovarian 69.1% | OVCAR-5 ovarian 68.1% | OVCAR-4 ovarian 63.1% | SK-OV-3 ovarian 89.1% | IGROV1 ovarian 51.1% | OVCAR-3 ovarian 19.1% | HS 578T breast 77.7% | NCI/ADR-RES ovarian 23.1%

Source: PubChem BioAssay (NCI)
